Screening results (PubChem)
Cruzain inh noDet: qHTS Assay for Promiscuous and Specific Inhibitors of Cruzain (without detergent); purified cruzain, Z-FR-AMC fluorescence, no detergent; actives 2.3% (n = 200,000); AID 1476, 2009; Potency, µM, for inactives: max response, negative = inhibition, most hits filed as inhibitors;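 further: plate controls were enzyme without inhibitor for no effect and buffer without enzyme for full effect; nearly all actives have a fitted effect of over 40% in size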
Target sequence (P25779 123-467 limits assumed): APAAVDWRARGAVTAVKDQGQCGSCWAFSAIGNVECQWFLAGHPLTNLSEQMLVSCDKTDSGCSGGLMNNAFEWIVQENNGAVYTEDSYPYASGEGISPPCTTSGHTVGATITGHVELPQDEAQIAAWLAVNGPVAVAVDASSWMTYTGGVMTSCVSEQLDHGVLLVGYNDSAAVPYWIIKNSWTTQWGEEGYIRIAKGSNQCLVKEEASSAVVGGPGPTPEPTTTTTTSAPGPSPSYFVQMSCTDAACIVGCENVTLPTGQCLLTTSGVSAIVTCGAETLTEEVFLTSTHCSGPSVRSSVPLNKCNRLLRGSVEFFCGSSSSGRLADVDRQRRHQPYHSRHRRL
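Detergent-free condition (0.00005% Triton X-100) in acetate buffer pH 5.5 with DTT. 1.5 nM enzyme and compound were pre-mixed 15 min, then 2 uM Z-FR-AMC substrate added; reaction progress from fluorescence change between first and third reads (60 s).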
Cruzain inh Det: qHTS Assay for Promiscuous and Specific Inhibitors of Cruzain (with detergent) | Potency, µM, for the others: max response, negative = inhibition, actives largely listed as inhibitors | Cruzipain (Trypanosoma cruzi), P25779 | purified cruzain, Z-FR-AMC fluorescence, 0.01% Triton | actives 0.43% (n = 200,000);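 further: plate controls were neutral wells for no effect and buffer without enzyme for full effect; nearly all actives have a fitted effect of over 40% in size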
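Cysteine protease activity tested under reducing, mildly acidic conditions (100 mM sodium acetate pH 5.5, 5 mM DTT) plus 0.01% Triton X-100. Cruzain 1.5 nM; substrate Z-FR-AMC 2 uM; 15 min compound preincubation at room temperature.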
* = called active by the depositor; ? = inconclusive. Sampled rows, rich in hits. Any-hit rate of the full collection: about 2.4%. The call rests on the fitted dose curve; in most records, active means well fitted curve in the direction sought with a large enough effect; inconclusive means small, poorly fitted or top-dose-only effect, or another doubt; inactive means no such curve, though single readings can be large; an effect the other way counts as inactive or inconclusive. Potency means the concentration at half of the fitted maximal effect.

SMILES	Cruzain inh noDet	Cruzain inh Det
CC(C)(C)c1ccc(C(=O)NCC(c2cccnc2)N2CCc3ccccc3C2)cc1 (stereo not given)	-14%	2%
Cc1ccc(S(=O)(=O)Nc2ccccc2C(=O)OC(C)C(=O)Nc2ccc3ccccc3c2)cc1[N+](=O)[O-] (stereo not given)	7.9µM*	-4%
COc1ccc(NC(=O)C2CCCN2S(=O)(=O)c2ccc3c(c2)CCCC(=O)N3)cc1Cl (stereo not given)	-4%	0%
COc1ccc(NC(=O)C2(c3ccc(NC(=O)c4ccc(OC)cc4)cc3)CCCC2)cc1	7.9µM*	0%
O=C(CCCOc1ccc(Cl)cc1Cl)NNC(=O)c1ccc(NC(=O)c2ccccc2)cc1	4µM*	-4%
CN(C)S(=O)(=O)c1cccc(C(=O)C2=C3SC=C(c4ccccc4)N3CC2)c1	25µM*	-4%
COc1ccc(-c2cc(-c3ccccc3)nc(SCC(=O)Nc3ccccc3F)c2C#N)cc1	-6%	1%
Cc1ccc(C)c(NC(=O)CSc2ncc(S(=O)(=O)c3ccc(C)c(Cl)c3)c(=O)[nH]2)c1	49%	-11%
Cc1ccccc1-n1c(C)cc(/C=C2/C(=O)NC(=O)N(Cc3ccco3)C2=O)c1C	4%	-8%
O=C(Nc1ccc2nc(-c3ccc4nc[nH]c4c3)[nH]c2c1)c1cccs1	?	13µM*
C[C@@H](C(=O)Nc1ccc2ccccc2c1)[C@H]1C[C@]1(C)[C@H](NC(=O)Oc1ccc(F)cc1)c1ccccc1	16µM*	1%
CCOc1ccccc1NC(=O)CSC1=Nc2ccccc2C2=NC(CC(=O)NC3CCCCC3)C(=O)N12 (stereo not given)	-4%	-5%
O=C(O)CC(NS(=O)(=O)c1ccc(Br)s1)c1ccccc1 (stereo not given)	3%	-2%
Cc1cccc(N2CCN(C(=O)c3cc4ccc5cccnc5c4[nH]3)CC2C)c1 (stereo not given)	13µM*	-7%
Cc1ccc(S(=O)(=O)c2nc(S(C)(=O)=O)sc2N(C)Cc2ccccc2)cc1	-5%	-8%
COc1cccc(N(C(=O)c2ccco2)c2nc(-c3sc(NC(=O)c4ccco4)nc3C)cs2)c1	?	-3%
Cc1ccc(NC(=O)C(C)OC(=O)c2ccc(NS(=O)(=O)c3ccc(F)c(F)c3)cc2)cc1 (stereo not given)	-23%	-10%
Cc1ccc2ccc3cc(C(=O)N4CCN(c5ccccc5)CC4)nc3c2[nH]1	3%	-5%
O=C(Nc1ccc(S(=O)(=O)N2CCCC2)cc1)C1COc2ccccc2O1 (stereo not given)	1%	-5%
Cc1cccc(C2=NN(c3ccccc3)[C@@H](C(=O)N3CCOC3=O)[C@@H]2c2ccc(Cl)cc2)c1	22µM*	-5%
CC[C@H](C)[C@H](NC(=O)[C@H](Cc1ccc(O)cc1)NC(=O)[C@@H](N)C(C)C)C(=O)N[C@@H](Cc1cnc[nH]1)C(=O)N1CCC[C@H]1C(=O)N[C@@H](Cc1ccccc1)C(=O)O	16µM*	14µM*
COc1ccc(NC(=O)CCS(=O)(=O)c2cc3c4c(c2)CCN4C(=O)CC3)cc1OC	0%	-2%
Cc1ccccc1N=Nc1ccc(O)c2ncccc12	20µM*	0%
CNC(=O)C1CCC(Cn2c(=O)c3sccc3n(Cc3ccccc3)c2=O)CC1 (stereo not given)	0%	0%
COC(=O)N[C@H](c1ccccc1)[C@@]1(C)C[C@@H]1[C@@H](C)C(=O)Nc1ccc2ccccc2c1	-1%	-1%
SMILES	Cruzain inh noDet	Cruzain inh Det
Cc1cccc(C(=O)Nc2nnc(S(=O)(=O)N3c4ccccc4CC3C)s2)c1 (stereo not given)	8%	-5%
Cc1ccc(Cl)cc1NC(=O)C(Cc1ccccc1)NS(=O)(=O)c1cccc2nsnc12 (stereo not given)	25µM*	-4%
COc1ccc(C(=O)NC2c3ccccc3-c3ccccc32)cc1	20µM*	2%
COc1cc(OC)cc(C(=O)NC(=S)Nc2cc3oc4ccccc4c3cc2OC)c1	4µM*	-5%
CCOC(=O)c1cccc(NC(=O)c2cc(-c3ccc(Cl)s3)nc3ccccc23)c1	-8%	1%
Cc1cc(C(=O)CSc2nncs2)c(C)n1-c1ccc2c(c1)OCO2	?	-7%
Fc1ccccc1-n1[nH]nnc1=S	13µM*	20µM*
N/N=C1/c2ccccc2N[C@H]1OC(=O)Nc1ccccc1	-6%	-10%
COc1ccccc1CNc1ncnc2ccc(-c3ccccc3OC)cc12	-1%	2%
C[C@]12CC[C@@H]3[C@H](CCC4=CC(=O)CC[C@]43C)[C@]1(O)CC[C@@]2(O)C(=O)CO	0%	0%
N#CCCSC(=S)[C@H]1CCCC1=N	-2%	1%
Fc1ccc(Cn2ccc(-c3cnc(-c4ccccc4)s3)n2)cc1	0%	1%
CC(=O)c1c(C)[nH]c(C(=O)COC(=O)CCSc2ccccc2)c1C	?	16µM*
Cc1ccc(CCNC(=O)CCCn2c(=O)c3ccccc3n(CC(=O)Nc3cc(Cl)ccc3C)c2=O)cc1	9%	8%
CCCCSCCCNC(=O)CN1C(=O)COc2ccc(S(=O)(=O)N3CCCC3)cc21	-3%	0%
CCn1c(-c2cc(-c3cccc(OC)c3)nc3ccccc23)n[nH]c1=S	5%	-13%
COc1ccc(CCNC(=O)C2CCCN(c3nc4c(C)cc(C)cc4s3)C2)cc1OC (stereo not given)	?	-2%
CC(C)c1cnc2c(c1SCC(=O)c1ccccc1)c(=O)n(C)c(=O)n2C	-13%	-2%
CCOc1ccc(NC(=O)C(C)Sc2nnc3cc(C)c4ccccc4n23)cc1 (stereo not given)	7%	-1%
CCOc1ccc(NC(=O)c2c(NCc3sccc3C)sc3c2CCCCC3)cc1	10%	-25%
CCc1ccc(NC(=O)CC2C(=O)N(c3ccc(Cl)cc3)C(=O)N2Cc2cccs2)cc1 (stereo not given)	?	-9%
COc1ccc(-c2noc(-c3ccccc3NC(=O)c3cc(OC)c(OC)c(OC)c3)n2)cc1	1%	-2%
Oc1ccc2c(c1-c1c(O)c(Br)cc3c1CCCC3)CCCC2	3%	0%
CC1(c2ccccc2)CC(C)(C)N2C(=O)C3(C(C#N)=C(N)Oc4cc(O)ccc43)c3cccc1c32 (stereo not given)	12%	-6%
CCc1ccc(NC(=O)C(C)OC(=O)c2ccc(NS(=O)(=O)c3ccc(C)c([N+](=O)[O-])c3)cc2)cc1 (stereo not given)	16µM*	-1%
SMILES	Cruzain inh noDet	Cruzain inh Det
O=C(COC(=O)CNC(=O)c1ccccc1)Nc1cccc(Br)c1	-15%	?
Cc1ccc(NC(=O)C(OC(=O)c2ccc(C=O)cc2)c2ccccc2)cc1Cl (stereo not given)	25µM*	-9%
CCOC(=O)C1CCCN(C(=O)c2ccc3c(c2)sc2nc(-c4cccc(OC)c4)cn23)C1 (stereo not given)	9%	-2%
Cc1noc(C)c1-c1cc(NC2CCNCC2)ncn1	8%	4%
Cc1ccc(C(=O)Nc2c(C(=O)Nc3ccc(C)c(C)c3)sc3nc(C)cc(C)c23)cc1	-1%	-2%
CSc1ccc(CCNC(=O)c2ccc3c(c2)c(C)c(C)n3Cc2ccc(F)cc2)cc1	16µM*	2%
CCC(=O)Nc1cc(-c2cccc(C)c2)nn1-c1ccccc1	-4%	1%
CCCC(C)C(=O)Nc1nc(C)c(-c2csc(Nc3cc(Cl)ccc3C)n2)s1 (stereo not given)	13µM*	4%
Cc1cc2oc(=O)cc(CN3CCN(C/C=C/c4ccccc4)CC3)c2cc1O	-21%	-1%
O=C(Nc1nc(-c2ccccc2)cs1)c1cccs1	2%	-8%
Cc1csc2nc(COC(=O)CNC(=O)c3ccccc3Cl)cc(=O)n12	20µM*	25µM*
CSc1nc2ccccc2cc1/C=C(\C#N)c1ccc(Cl)c(Cl)c1	25µM*	0%
